# Measured values published in the supplement of paper PMC6555819.
# Tested on: VDR:RXRa (NR concentration 270 nM, RXRa partner concentration 90 nM)
# Test: PBM binding z-score (relative to random genomic background probes); higher = stronger binding; sequences stand for … in GC…GCGATTGACAGCGTAGAATGAAGG
# Description: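 Protein-binding microarray (Agilent 4x180K custom design, double-stranded 60-nt probes: 5' GC cap, 34-nt variable region, 24-nt constant primer region; full probe sequence given). Purified or IVT nuclear receptor:RXRα heterodimers (3:1 NR:RXRα, mostly 270:90 nM) or homodimers were incubated for 1 h in PBS with 2% milk and no ligand, then detected with Alexa488 antibodies. Fluorescence from o1-orientation probes (~5 replicates averaged) was converted to z-scores against 500 random hg19 background probes. Variable regions are seed direct-repeat (DR0–DR5) sites, all their single-nucleotide variants and half-site ablations.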
row,Sequence,PBM binding z-score
1,CCTACTGGGCCAAAGGTCATTGAATCCAATGCTC,4.86
2,GCTTGTAGATCAAGATTAAGAAAGACTAAGCTAA,-0.528
3,TAGCCTAAGTCATTCAGGGGCCAGTATAGAAAGC,-0.0562
4,CGAACTAGGTCAAGGGCAGTGAATCTCCGCACGC,1.4
5,CCTGCTAGATCATGGTCAGCTAATCTACAGTATG,-0.447
6,TCGAGTAGGTTATGGGCATTCAGAATGGCGTCGA,-0.235
7,TCTGGTAGATCAGCAGGTTAAGAAAGCTGGCCAA,0.0223
8,AGTACGAGGGCAATGAGTTGATAGCACGGGTGGC,5.08
9,CTGGAAAGGTCGTGCTCAGGTGAGTATACCAAAC,3.1
10,CCGACTGGGGCATAAGGTTACGATAAGCCAGCCC,0.321
11,GCATATAGGTAATACAAGGTGAAAGTGCGATTGT,0.469
12,CCTATCAGGCCAGGGTCACTCAAGCATTTCGCTT,2.73
13,ACTAGCAAGCCAAGTTTGGGTCACTCAAACAAAG,0.188
14,CAGCCTAGGTCAGGGCCAGTATGGGAGGAACGTT,-0.0336
15,AGTCAAAGTTCAGGACGAGGCAACGTAAAGCACG,1.93
16,TAGCCTAGGTCATTGGGCCAGTAGAGTACGCATC,2.26
17,CGAACGAGGGCATGAGTAGATAGCAAATGCCGAT,0.5
18,TAGCCTAGGTCATGCGGGCCGGTATAGTGTCGGC,2.22
19,CCTAGCAGGCCAATCTGCGTCACTCAAGGCTTGA,-0.714
20,GCTGCTAGGTCAGGTAGGTCAGCTAACGGGTACG,3.35

row,Sequence,PBM binding z-score
1,CGTCCAAGGTCATAGGAGGTCAGTAAAGACAGAT,6.61
2,CCGAGTAGGTTATGGGGCATCCAGGCAACGGTGA,-0.0665
3,CCTAGCAGGCGAATCTGGGTCACTCAAGGCTTGA,-0.0504
4,TGAATGAGTTTATAAGATCAGGGAACGTTGCAAA,1.26
5,GCGACTGGGGCAAAGCAGGTTACCATGAGGTTGG,0.114
6,TCTATTAGTTGATTAGGGCAACCAAAACAGCGGA,0.701
7,GATACAGGGTCAGCTAGAGCCCAGAGTATGGAAA,2.26
8,TCTTGTATATCAAGCAGGTTAAGAAAGCCTGAGT,0.659
9,TCATATAGTTAAATGCTAGGTGAAAGTCCGATCT,0.952
10,CGAACTAGGTCAAGGAAAGTGAATCTCCGCACGC,1.02
11,CGAACTAGCTCAGAACAGGACAGTGAAGGATGAT,-0.427
12,CCTTACGGGTCAAGGTTATAACACGGGTGGTACG,3.51
13,ATCTCTAGGTAACCAAGTCCAGTGAATGCCGAAC,0.999
14,CGAACTAGCTCATCCAGGACAGTGAATACATTGA,-0.134
15,GCTAGCAGGCCTTTTGGGTCACTCAATGACGGGC,-0.0926
16,ATCGAAAGGTCGAGGTTAGTATAGAGAAAGGGAA,2.75
17,TCATAAAGGTAAATGCTAGGTGAAAGTCCGATCT,0.918
18,TCCTATAGGTAATACAGGTGAAAGTCGGCATCTA,0.718
19,AGAACGAGGGCACGCTGAGTGGATAGCAGAGTAG,0.617
20,TGTATTAGTTGAAGGGCAACCGACGAGTCCGTTT,0.926
